From publication PMC8384837, “Expanding the binding specificity for RNA recognition by a PUF domain”

Columns and labels:
Experiment in all cases: yeast three-hybrid, YBZ-1, SC-Leu-His + 0.5 mM 3-AT, 4 days
Conditions in all cases: tags: N-Gal4 AD-HA kept; label: inside an RPR1-promoter hybrid RNA with tandem MS2 sites; ssRNA
[1] = molecular target: PUM1 PUF domain R4-EYA (Homo sapiens, UniProt Q14671 828-1176, N971E;H972Y;Q975A)
In short: (§1)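 Sequencing with Illumina followed PCR amplification of the repeat regions from transformants grown four days on SC-Leu (input) or SC-Leu-His + 0.5 mM 3-AT (selection). The transformants were strain YBZ-1 with a LexA–MS2 coat fusion and a HIS3 reporter, carrying Pumilio-1 PUF domain libraries and matching RNA elements. The interaction score is the log change in variant frequency from input to selection, computed in log2 with a pseudocount of 1 for absent variants.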

[2] = molecular target: PUM1 PUF domain R5-TRF (Homo sapiens, UniProt Q14671 828-1176, C1007T;Q1011F)
In short: as §1

[3] = molecular target: PUM1 PUF domain R5-GRN (Homo sapiens, UniProt Q14671 828-1176, C1007G;Q1011N)
In short: as §1

[4] = molecular target: PUM1 PUF domain R3-GRL (Homo sapiens, UniProt Q14671 828-1176, C935G;Q939L)
In short: as §1

[5] = molecular target: PUM1 PUF domain R3-ACR (Homo sapiens, UniProt Q14671 828-1176, C935A;R936C;Q939R)
In short: as §1

[6] = molecular target: PUM1 PUF domain R7-RTM (Homo sapiens, UniProt Q14671 828-1176, S1079R;N1080T;E1083M)
In short: as §1

[7] = molecular target: PUM1 PUF domain R1-RKD (Homo sapiens, UniProt Q14671 828-1176, S863R;R864K;Q867D)
In short: as §1

[8] = molecular target: PUM1 PUF domain R5-KRQ (Homo sapiens, UniProt Q14671 828-1176, C1007K)
In short: as §1

[9] = molecular target: PUM1 PUF domain R8-RGW (Homo sapiens, UniProt Q14671 828-1176, N1122R;Y1123G;Q1126W)
In short: as §1

[10] = molecular target: T1, PUM1 PUF domain R6-HWL (Homo sapiens, UniProt Q14671 828-1176, N1043H;Y1044W;Q1047L)
T1 sequence: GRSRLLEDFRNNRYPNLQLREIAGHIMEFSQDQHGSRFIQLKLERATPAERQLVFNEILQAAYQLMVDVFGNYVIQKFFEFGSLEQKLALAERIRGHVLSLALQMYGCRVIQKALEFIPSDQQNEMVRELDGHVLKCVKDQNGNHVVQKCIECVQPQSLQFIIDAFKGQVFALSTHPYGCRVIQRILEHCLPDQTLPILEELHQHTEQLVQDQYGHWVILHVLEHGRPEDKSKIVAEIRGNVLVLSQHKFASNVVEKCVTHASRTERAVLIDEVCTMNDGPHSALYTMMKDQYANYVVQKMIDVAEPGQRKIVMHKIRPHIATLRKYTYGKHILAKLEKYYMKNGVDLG
In short: as §1

For “GGCUAGAACUAGUGGAUCCCCCGGCGCCCGGCGGCUCGAGCCCGGGUAAGUGUAUAUAGUCUGCAUGCCGCCGGGCGCCAUGCCUGCAGGUCGACUCUAGAAAACAUG”, which binding signal [1] is on record?
The binding signal was 3.44 log2 enrichment (interaction score).

“GGCUAGAACUAGUGGAUCCCCCGGCGCCCGGCGGCUCGAGCCCGGGUAAGUGUUAAUAGUCUGCAUGCCGCCGGGCGCCAUGCCUGCAGGUCGACUCUAGAAAACAUG” was tested. Which binding signal [2] did it give?
Its binding signal is 3.8 log2 enrichment (interaction score).

What about the binding signal [3] of the same sequence?
The binding signal was 3.83 log2 enrichment (interaction score).

For “GGCUAGAACUAGUGGAUCCCCCGGCGCCCGGCGGCUCGAGCCCGGGUAAGUGUAAUUAGUCUGCAUGCCGCCGGGCGCCAUGCCUGCAGGUCGACUCUAGAAAACAUG”, which binding signal [4] is on record?
The binding signal was 0.66 log2 enrichment (interaction score).

And the binding signal [5]?
Its binding signal is 3.08 log2 enrichment (interaction score).

Which binding signal [6] does the source give for “GGCUAGAACUAGUGGAUCCCCCGGCGCCCGGCGGCUCGAGCCCGGGUAAGUCUAAAUAGUCUGCAUGCCGCCGGGCGCCAUGCCUGCAGGUCGACUCUAGAAAACAUG” here?
Its binding signal is 0.72 log2 enrichment (interaction score).

With “GGCUAGAACUAGUGGAUCCCCCGGCGCCCGGCGGCUCGAGCCCGGGUAAGUGUAAAUUGUCUGCAUGCCGCCGGGCGCCAUGCCUGCAGGUCGACUCUAGAAAACAUG” as the sequence, how does the binding signal [7] read?
Its binding signal is 2.73 log2 enrichment (interaction score).

“GGCUAGAACUAGUGGAUCCCCCGGCGCCCGGCGGCUCGAGCCCGGGUAAGUUUAAAUAGUCUGCAUGCCGCCGGGCGCCAUGCCUGCAGGUCGACUCUAGAAAACAUG” was tested. Which binding signal [6] did it give?
The binding signal was 2.58 log2 enrichment (interaction score).

Which binding signal [5] does the source give for “GGCUAGAACUAGUGGAUCCCCCGGCGCCCGGCGGCUCGAGCCCGGGUAAGUGUAAGUAGUCUGCAUGCCGCCGGGCGCCAUGCCUGCAGGUCGACUCUAGAAAACAUG” here?
The binding signal was 4.11 log2 enrichment (interaction score).

With “GGCUAGAACUAGUGGAUCCCCCGGCGCCCGGCGGCUCGAGCCCGGGUAAGUGUACAUAGUCUGCAUGCCGCCGGGCGCCAUGCCUGCAGGUCGACUCUAGAAAACAUG” as the sequence, how does the binding signal [1] read?
The binding signal was 0.75 log2 enrichment (interaction score).

“GGCUAGAACUAGUGGAUCCCCCGGCGCCCGGCGGCUCGAGCCCGGGUAAGUGUAAAUAGUCUGCAUGCCGCCGGGCGCCAUGCCUGCAGGUCGACUCUAGAAAACAUG” was tested. Which binding signal [8] did it give?
The binding signal was 2.89 log2 enrichment (interaction score).

What about the binding signal [9] of the same sequence?
The binding signal was 2.47 log2 enrichment (interaction score).

What about the binding signal [10] of the same sequence?
The binding signal was 6.48 log2 enrichment (interaction score).

What about the binding signal [2] of the same sequence?
Its binding signal is 3.08 log2 enrichment (interaction score).

What about the binding signal [4] of the same sequence?
The binding signal was 2.71 log2 enrichment (interaction score).

What about the binding signal [5] of the same sequence?
The binding signal was 0.84 log2 enrichment (interaction score).

And the binding signal [3]?
Its binding signal is 3.37 log2 enrichment (interaction score).

What about the binding signal [1] of the same sequence?
Its binding signal is 2.34 log2 enrichment (interaction score).

What does the source list for “GGCUAGAACUAGUGGAUCCCCCGGCGCCCGGCGGCUCGAGCCCGGGUAAGUGUCAAUAGUCUGCAUGCCGCCGGGCGCCAUGCCUGCAGGUCGACUCUAGAAAACAUG”?
binding signal [8]: 5.21 log2 enrichment (interaction score); binding signal [3]: 1.4 log2 enrichment (interaction score)

How did the binding signal [8] turn out when “GGCUAGAACUAGUGGAUCCCCCGGCGCCCGGCGGCUCGAGCCCGGGUAAGUGUGAAUAGUCUGCAUGCCGCCGGGCGCCAUGCCUGCAGGUCGACUCUAGAAAACAUG” was run?
The binding signal was 0.49 log2 enrichment (interaction score).

What about the binding signal [3] of the same sequence?
The binding signal was 2.92 log2 enrichment (interaction score).
